Here are results for 31 compounds from PubChem BioAssay (Tox21).

Inconclusive results are not listed. Unmarked numbers belong to inactive results. Active and inactive are the calls of the source. Unless noted, calls follow the shape of the dose curve; as a rule, active = well fitted curve in the direction sought with a large enough effect in the repeat runs; inconclusive = weak or mixed curves; inactive = no such curve, though single readings can be large; an effect the other way counts as inactive or inconclusive.

Test [1] is described as follows: qHTS assay to identify small molecule agonists of the constitutive androstane receptor (CAR) signaling pathway - cell viability counter screen (AID 1224836). Also: series mostly up to about 92 µM; nearly all actives have a fitted effect of over 45% in size. In outline:
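Using CellTiter-Fluor, viability of HepG2 cells harbouring hCAR and CYP2B6-2.2kb was measured following 23 h incubation with a 15-concentration compound series plus PK11195 (0.75 uM final).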

A short description of test [2]: qHTS assay to identify small molecule antagonists of the constitutive androstane receptor (CAR) signaling pathway - cell viability counter screen (AID 1224837). Also: series mostly up to about 92 µM; nearly all actives have a fitted effect of over 45% in size. In outline:
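CITCO at 50 nM final was added alongside compounds (15 concentrations) to double-stable hCAR/CYP2B6-2.2kb HepG2 cells. Following 23 hr at 37 C, cell viability was quantified by CellTiter-Fluor fluorescence intensity.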

Test [3] deals with Nuclear receptor subfamily 1 group I member 3 (Homo sapiens) (UniProt Q14994). Briefly: qHTS assay to identify small molecule antagonists of the constitutive androstane receptor (CAR) signaling pathway (AID 1224838). Also: nearly all actives have a fitted effect of over 40% in size. In outline: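 Inhibition of CITCO-driven (50 nM final) CYP2B6 reporter expression is measured in HepG2 cells stably carrying hCAR. Fifteen compound concentrations are applied for 24 h at 37 C, followed by luciferase luminescence.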

Test [4] in a line: qHTS assay to identify small molecule antagonists of the estrogen related receptor signaling pathway with the pleiotropic PPARgamma coactivator (PGC) from Tox21 10K library - cell viability counter screen (AID 1224840; active = well fitted cell-killing curve with a large enough effect in the repeat runs, not every such curve was filed as active; also: nearly all actives have a fitted effect of over 40% in size). Put shortly: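 Readout: fluorescence intensity from CellTiter-Fluor after 30 min at 37 C/5% CO2. Preceded by 17.5 h treatment of PGC/ERR cells with DMSO-dissolved compounds, added 6 h post-seeding.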

Test [5] addresses Thyrotropin receptor (Homo sapiens) (UniProt P16473). Briefly: qHTS assay to identify small molecule agonists of the thyroid stimulating hormone receptor (TSHR) signaling pathway (AID 1224843; calls by dose curve; also: nearly all actives have a fitted effect of over 45% in size). In outline:
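Compounds are titrated over 15 concentrations, in triplicate, onto TSHR-HEK293 cells seeded at 800/well. Plates sit 30 min at room temperature before cAMP-d2 and anti-cAMP cryptate are added; signal is read after a further hour.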

A short description of test [6]: qHTS assay to identify small molecule agonists of the hypoxia (HIF-1) signaling pathway - cell viability counter screen (AID 1224844; calls by dose curve; also: nearly all actives have a fitted effect of over 50% in size). In outline:
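In this counter screen, HRE-bla ME-180 cell viability after 17 hrs of compound exposure at 37C was read by CellTiter-Glo luminescence, multiplexed with the beta-lactamase reporter measurement.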

Test [7] has as its target Nuclear receptor subfamily 1 group I member 3 (Homo sapiens) (UniProt Q14994). Put plainly: qHTS assay to identify small molecule agonists of the constitutive androstane receptor (CAR) signaling pathway (AID 1224839). Also: nearly all actives have a fitted effect of over 15% in size. Also: potency is read from the fitted curve at half-maximal effect. As to activation: series mostly up to about 92 µM. Put shortly:
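Double-stable HepG2 cells (hCAR, CYP2B6-2.2kb) seeded 4 h before compound addition. Exposure 24 h with 0.75 uM PK11195 final. Luciferase detected by ONE-Glo.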

Test [8] can be described thus: qHTS assay to identify small molecule antagonists of the estrogen related receptor signaling pathway with the pleiotropic PPARgamma coactivator (PGC) from Tox21 10K library (AID 1224841; call rule not given here; also: actives are mostly falling curves and most rising ones were filed inactive; nearly all actives have a fitted effect of over 50% in size; also: potency is read from the fitted curve at half-maximal effect; as to activity, negative = inhibition: series mostly up to about 92 µM). Put shortly:
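One-Glo luminescence, measured after half an hour at room temperature, quantified reporter output of PGC/ERR cells. These had been plated at 2,000 per well, incubated 6 h, dosed with compounds in DMSO, then kept 18 h at 37 C.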

Test [9] can be described thus: qHTS assay to identify small molecule agonists of the estrogen related receptor signaling pathway with the pleiotropic PPARgamma coactivator (PGC) from Tox21 10K library (AID 1224842). Also: nearly all actives have a fitted effect of over 15% in size. Put shortly:
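PGC/ERR reporter cells (NTP line) were seeded 2,000 per well, rested 6 h at 37 C/5% CO2, then pin-dosed with compounds in DMSO for 18 h at 37 C; luciferase read by One-Glo luminescence after 30 min at room temperature.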

Test [10] deals with Luciferin 4-monooxygenase (Photinus pyralis) (UniProt P08659). Briefly: qHTS assay to identify small molecule inhibitors of firefly luciferase (AID 1224835). Also: series mostly up to about 120 µM; nearly all actives have a fitted effect of over 25% in size. In outline: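 Quantitative HTS format; KM concentrations of both substrates. Purified P. pyralis FLuc activity quantified from luminescence images.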
% is scaled to controls: 0 for no effect and ±100 for the full control effect.

Thyrotropin receptor (Homo sapiens), sequence (P16473 whole entry, looked up): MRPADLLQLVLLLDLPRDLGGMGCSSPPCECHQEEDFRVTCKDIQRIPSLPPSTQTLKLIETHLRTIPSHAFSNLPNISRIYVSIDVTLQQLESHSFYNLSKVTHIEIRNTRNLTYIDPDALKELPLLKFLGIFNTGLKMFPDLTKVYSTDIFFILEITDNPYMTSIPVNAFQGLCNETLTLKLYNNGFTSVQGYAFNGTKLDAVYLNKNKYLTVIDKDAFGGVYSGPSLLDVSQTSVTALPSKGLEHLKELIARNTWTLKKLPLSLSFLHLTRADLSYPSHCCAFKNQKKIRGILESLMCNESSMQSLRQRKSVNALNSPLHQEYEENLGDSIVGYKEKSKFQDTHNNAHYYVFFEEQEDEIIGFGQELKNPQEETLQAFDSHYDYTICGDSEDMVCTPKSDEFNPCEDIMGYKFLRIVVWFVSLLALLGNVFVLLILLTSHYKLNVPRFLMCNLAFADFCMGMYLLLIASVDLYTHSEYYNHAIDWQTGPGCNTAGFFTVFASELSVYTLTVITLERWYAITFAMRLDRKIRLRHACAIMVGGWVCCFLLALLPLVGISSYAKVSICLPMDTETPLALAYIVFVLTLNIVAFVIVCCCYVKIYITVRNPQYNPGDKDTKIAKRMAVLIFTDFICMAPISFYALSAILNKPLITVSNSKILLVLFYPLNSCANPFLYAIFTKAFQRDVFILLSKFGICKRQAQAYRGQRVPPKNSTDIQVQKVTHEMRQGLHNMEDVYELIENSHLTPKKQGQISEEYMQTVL
Luciferin 4-monooxygenase (Photinus pyralis), sequence (P08659 whole entry, looked up): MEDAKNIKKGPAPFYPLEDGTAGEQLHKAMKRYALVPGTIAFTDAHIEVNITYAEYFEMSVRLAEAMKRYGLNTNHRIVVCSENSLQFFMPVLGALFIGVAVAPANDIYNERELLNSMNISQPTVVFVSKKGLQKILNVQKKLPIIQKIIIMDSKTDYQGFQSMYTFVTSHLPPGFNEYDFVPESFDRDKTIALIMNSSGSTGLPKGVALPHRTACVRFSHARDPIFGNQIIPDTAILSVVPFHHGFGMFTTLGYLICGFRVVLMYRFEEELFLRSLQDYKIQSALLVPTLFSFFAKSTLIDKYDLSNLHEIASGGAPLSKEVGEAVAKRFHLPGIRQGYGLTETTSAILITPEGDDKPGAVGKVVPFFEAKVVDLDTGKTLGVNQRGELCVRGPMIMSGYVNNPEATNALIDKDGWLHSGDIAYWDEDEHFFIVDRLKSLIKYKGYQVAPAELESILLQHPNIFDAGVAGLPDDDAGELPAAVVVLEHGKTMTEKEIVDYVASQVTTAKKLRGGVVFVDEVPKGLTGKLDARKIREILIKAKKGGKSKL
Nuclear receptor subfamily 1 group I member 3 (Homo sapiens), sequence (Q14994 whole entry, looked up): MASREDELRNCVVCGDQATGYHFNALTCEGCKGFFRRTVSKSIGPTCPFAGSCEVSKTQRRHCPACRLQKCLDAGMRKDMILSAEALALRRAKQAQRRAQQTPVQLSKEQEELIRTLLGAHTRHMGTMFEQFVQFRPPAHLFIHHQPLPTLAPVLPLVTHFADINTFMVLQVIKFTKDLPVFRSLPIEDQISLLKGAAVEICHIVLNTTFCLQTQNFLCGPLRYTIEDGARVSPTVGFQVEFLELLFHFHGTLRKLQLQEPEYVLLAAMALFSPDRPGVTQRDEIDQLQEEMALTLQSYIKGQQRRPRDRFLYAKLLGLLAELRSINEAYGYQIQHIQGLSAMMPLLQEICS

As to `CCCCCCCCCCCCSC`, the call in [1], in test [2] and in test [4] was inactive. Further, the Potency entry in test [3], in test [5] and in test [6] was “inactive” in each case.
`CN(C)CCCCCCN(C)C`: the result in [1], in test [2] and in [4] was inactive. The Potency result in [3], in test [7], in test [8], in test [9], in test [5] and in test [6] was “inactive” in each case.
Regarding `O=Cc1cccc(Br)c1`, the Potency result in test [10], in [3], in test [7], in [8], in [9] and in test [5] was “inactive” in each case. In addition, in test [6], the Potency result was “inactive”. The outcome in [4] was inactive.
For the compound `NC(N)=NCCN1CCCCCCC1`, the activity change, negative = inhibition in test [10] was -0.118% [at 0.435 µM]. In addition, in test [4], the viability change, negative = cytotoxic was -1.22% [at 0.349 µM]. In test [5], the activation is -0.603% [at 0.349 µM]. In addition, in test [6], the activity change, negative = cytotoxicity was -1.67% [at 0.29 µM].
Take `N[C@H](C(=O)O)[C@@H](O)c1ccc(O)c(O)c1`: the Potency result in test [10], in test [5] and in [6] was “inactive” each time. The compound was classed as inactive in [2] and in test [4].
With `Cc1ccc(-c2ccccc2C#N)cc1`, the compound was called inactive in test [1] and in test [2]. Moreover, the Potency result in [3], in [7], in test [5] and in test [6] was “inactive” in each case.
On to `Nc1ccncc1N`, for which the outcome in test [1], in [2] and in test [4] was inactive. In addition, the Potency entry in [3], in [5] and in test [6] was “inactive” throughout.
For `C1CCC2=NCCCN2CC1`, the outcome in test [1], in test [2] and in [4] was inactive. Besides, the Potency entry in [3], in [7], in [5] and in [6] was “inactive” each time.
On to `CC(=O)c1ccc2ccccc2c1`, for which the outcome in [1], in test [2] and in [4] was inactive. Moreover, the Potency entry in test [3], in [7] and in [6] was “inactive” in each case.
For `c1ccc2sc(SN3CCOCC3)nc2c1`, the compound was classed as inactive in test [1], in test [2] and in [4]. Further, the Potency entry in test [3], in [8], in test [9], in test [5] and in [6] was “inactive” in each case.
`Cc1ccnc(NS(=O)(=O)c2ccc(N)cc2)n1`: the Potency entry in test [10], in [8], in test [9], in [5] and in [6] was “inactive” throughout. The compound was called inactive in test [4].
In the case of `CN1CCC(=C2c3ccccc3CCc3cccnc32)CC1`, the result in [1], in test [2] and in test [4] was inactive. The Potency entry in test [3], in test [7], in test [5] and in test [6] was “inactive” each time.
On to `C[N+]1(C)CCCC(OC(=O)C(O)(c2ccccc2)c2ccccc2)C1` (stereo not drawn), for which the Potency result in test [10] and in test [6] was “inactive” throughout. In addition, the compound was classed as inactive in test [2].
With `CN1CCN(c2cc3c(nn2)Oc2ccccc2N3C)CC1`, the results for the viability change, negative = cytotoxic in [1] and in test [4] were -2.12% [at 19 µM] and 2.34% [at 19 µM], respectively. Also, the results for the activity change, negative = cytotoxicity in test [2] and in [6] were -0.71% [at 19 µM] and 1.97% [at 15.8 µM], respectively. Besides, the activity, negative = inhibition in test [3] was 125% [at 19 µM]. In addition, the Potency in [7] was 5.8 µM (active). Besides, the activation in [5] was -2.7% [at 19 µM].
On to `C=CCCC(=O)O`, for which the call in [1], in [2] and in [4] was inactive. In addition, the Potency entry in [3], in test [7], in [8], in test [9], in [5] and in test [6] was “inactive” each time.
On to `CC(=O)Oc1cccc(C)c1`, for which the outcome in test [1] and in test [2] was inactive. The Potency result in test [3], in test [7], in test [8], in test [9], in test [5] and in test [6] was “inactive” throughout.
`CCN(Cc1ccccc1)c1ccccc1`: the Potency result in test [10], in test [9] and in [5] was “inactive” throughout. Further, the Potency in test [8] was 42.7 µM (active).
With `CC(C)COC(=O)c1ccc(N)cc1`, the outcome in [1], in test [2] and in test [4] was inactive. Also, the Potency entry in test [3], in test [8], in [5] and in test [6] was “inactive” throughout.
Turning to `CC(C#N)(CCC(=O)O)N=NC(C)(C#N)CCC(=O)O` (stereo not drawn), the compound was called inactive in test [1], in test [2] and in test [4]. Besides, the Potency result in test [3], in test [7], in test [8], in [9], in test [5] and in [6] was “inactive” each time.
With `CCCCCC(=O)OCCc1ccccc1`, the compound was called inactive in test [1], in [2] and in test [4]. For the same compound, the Potency entry in test [3], in test [8], in test [9], in test [5] and in test [6] was “inactive” in each case.
As to `CCOC(=O)COc1cc(-n2ncc(C(F)(F)F)c(C)c2=O)c(F)cc1Cl`, the compound was classed as inactive in test [1] and in [2]. In addition, the Potency entry in test [3], in test [7] and in test [6] was “inactive” in each case.
With `CC(C)(C)C(=O)Oc1ccc(S(=O)(=O)Nc2ccccc2C(=O)NCC(=O)O)cc1`, the outcome in test [1] and in test [2] was inactive. The Potency entry in test [3], in test [7] and in test [6] was “inactive” in each case.
In the case of `CN1CC(=O)N/C1=N/C(=O)Nc1cccc(Cl)c1`, the compound was called inactive in test [1], in test [2] and in test [4]. For the same compound, the Potency result in [3], in test [5] and in test [6] was “inactive” each time. In test [7], the Potency is 33.5 µM (active).
In the case of `CC(C)(C#N)Nc1nc(Cl)nc(NC2CC2)n1`, the outcome in test [1], in test [2] and in test [4] was inactive. Besides, the Potency result in [3], in test [7], in test [5] and in [6] was “inactive” throughout.
With `CCCCc1ccc2c(n1)[C@@H](c1ccc(OC)cc1C[C@H](C)C(=O)O)[C@H](C(=O)O)[C@H]2c1ccc2c(c1)OCO2`, the result in [1], in [2] and in [4] was inactive. Moreover, the Potency result in test [3], in [7], in test [5] and in test [6] was “inactive” throughout.
As to `[Ca+2]`, the Potency result in test [10], in [5] and in test [6] was “inactive” throughout. Moreover, the call in test [2] and in [4] was inactive.
With `Cc1ccccc1N=C(N)N=C(N)N`, the Potency result in test [10], in [5] and in [6] was “inactive” each time. In test [4], the call was inactive.
On to `C=C[Si](OC(C)=O)(OC(C)=O)OC(C)=O`, for which the outcome in test [1] and in test [2] was inactive. For the same compound, the Potency entry in test [3], in test [7] and in [6] was “inactive” in each case.
For `CCN(CC#N)c1cccc(C)c1`, the call in [1] and in test [2] was inactive. For the same compound, the Potency entry in test [3], in test [7] and in [6] was “inactive” in each case.
`CO[C@@]1(NC(=O)C(C(=O)O)c2ccc(O)cc2)C(=O)N2C(C(=O)O)=C(CSc3nnnn3C)CO[C@@H]21` (stereo partly drawn): the outcome in test [1], in [2] and in [4] was inactive. Further, the Potency entry in test [3], in test [8], in test [9], in test [5] and in [6] was “inactive” throughout.
For the compound `c1ccc(CCc2ccccc2)cc1`, the result in test [1], in [2] and in [4] was inactive. Further, the Potency result in [3], in test [8], in [9] and in test [6] was “inactive” throughout.
